Results reported in PubChem BioAssay (NCATS).
Results filed as inconclusive are left out. Activity calls are given as the source filed them. Unless noted, calls follow the shape of the full dose curve.

What was measured:
[1] = qHTS drug screen for cell cycle checkpoint inhibitors in PARPi-resistant BRCA-mutant ovarian cancer cell lines. (AID 1963452); conditions: PEO1/OlaR viability, CellTiter-Glo luminescence, 96 h, stronger effect = lower value
In short: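 PEO1, PEO4 and PEO1/OlaR ovarian cancer cells, 600 per well, exposed 96 h at 37C to a dilution series. Viability read by CellTiter-Glo luminescence, normalized to DMSO and empty wells; activity summarized as Z-AUC.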

[2] = qHTS for identification of novel therapeutic agents for treatment of microphthalmiaassociated transcription factor (MiT) renal cell carcinoma (RCC) (AID 1963991); conditions: CellTiter-Glo, 48 h, stronger effect = lower value
In short: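 Viability of three TFE3-fusion renal carcinoma lines measured by CellTiter-Glo after 48 h treatment with each of 1912 compounds at 11 concentrations. Responses scaled between DMSO (100%) and empty wells (0%) before curve fitting.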

[3] = biological target: Cytochrome P450 1A2 (Homo sapiens) (UniProt P05177); assay: qHTS for inhibitors of CYPIA2 against the NCATS DSHEA and TCM libraries (AID 1919976; active = well fitted curve in the direction sought with a large enough effect; an effect the other way counts as inactive or inconclusive;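 also: light from luciferin formed by CYP1A2 from a pro-luciferin substrate; % is scaled to controls: 0 for no effect and ±100 for the full control effect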); conditions: recombinant CYP1A2 enzyme activity, luminescence; series mostly up to 37 µM
In short: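 CYP1A2 + luciferin substrate, 100 mM KPO4-type buffer; cmpd 15 min RT; 1x NADPH regen, 30-45 min RT dark; detection reagent 30 min RT; luminescence. Minus-enzyme wells as background; furafylline intraplate control.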

[4] = qHTS Counterscreen for compound interference against the NCATS DSHEA and TCM libraries (AID 1919978; active = well fitted curve in the direction sought with a large enough effect; an effect the other way counts as inactive or inconclusive;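 also: compounds preincubated with 1 µM D-luciferin or buffer before detection reagent; % of control where 0% means no effect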); conditions: firefly luciferase detection reagent interference, luminescence
In short: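 Luminescence counterscreen for detection-kit interference: compounds at 19.5 nM–39.8 uM final, 15 min RT with 1 uM D-luciferin or buffer only; detection reagent added, 30 min RT, then read.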

[5] = Dual reporter qHTS for agonist of Pregnane X Receptor (hPXR) against the NCATS DSHEA and TCM libraries: Fluorescence readout (AID 1920058; active = well fitted curve in the direction sought with a large enough effect; an effect the other way counts as inactive or inconclusive; also: 0% is about no effect); conditions: PXR dual reporter cells; series mostly up to 40 µM
In short: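 HepG2 hPXR-Luc, 2000 cells/well, 5 h attach; cpds ~24 h, 37 °C/5% CO2; CellTiter-Fluor 1 h; fluor. Ex/Em 405/540 nm = viability.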

[6] = biological target: Nuclear receptor subfamily 1 group I member 2 (Homo sapiens) (UniProt O75469); assay: Dual reporter qHTS for agonist of Pregnane X Receptor (hPXR) against the NCATS DSHEA and TCM libraries: Luminescence readout (AID 1920059; active = well fitted curve in the direction sought with a large enough effect; an effect the other way counts as inactive or inconclusive; also: 0% is about no effect); conditions: hPXR dual reporter cells, luciferase luminescence agonist; series mostly up to 40 µM
Source text: Assay Development and Screening Technology Laboratory (ADST)
National Center for Advancing Translational Sciences (NCATS), Rockville, MD
National Institute of Health (NIH), Bethesda, Maryland
Dietary Supplements and Natural Products have minor oversight of their safety and efficacy. We assembled a collection of Dietary Supplements and Natural Products (DSNP) as well as Traditional Chinese Medicinal (TCM) Plant extracts, which were screened against an in vitro panel of assays, including a liver cytochrome p450 enzyme panel, CAR/PXR signaling pathways, and P-gp transporter assays, to assess their activity. This pipeline facilitated the interrogation of Natural Product-Drug Interaction (NaPDI) through prominent metabolizing pathways. In addition, we compared the activity profiles of the DSNP/TCM substances with those of an approved drug collection. Many of the approved drugs have well-annotated mechanisms of action (MOA) while the MOAs for most of the DSNP and TCM samples remain unknown. Based on the premise that compounds with similar activity profiles tend to share similar targets or MOA, we clustered the library activity profiles to identify overlap with the NCATS Pharmaceutical Collection to predict the MOAs of the DSNP/TCM substances. Overall, we highlight four significant bioactivity profiles (measured by p-values) as examples of this prediction. To assess broad cytotoxicity, we employed screening against a HepG2 cell line. In addition, transporter-mediated drug interactions are utilized in the characterization of DDIs using a P-glycoprotein (P-gp) assays. To profile potential P-gp activity, a differential cell viability was measured against two cell lines: a parental KB-3-1 human cervical adenocarcinoma cell line and the drug-resistant subline KB-8-5-11 that overexpresses P-gp.
To this end, we profiled both collections for potential CAR and/or PXR activity, employing a previously published 1536-well qHTS assay.
[1] […]
8; Read; Fluorescence; ViewLux plate reader. […]
11; Read; Luminescence; ViewLux plate reader. […]

[7] = biological target: Nuclear receptor subfamily 1 group I member 2 (Homo sapiens) (UniProt O75469); assay: Dual reporter qHTS for antagonist of Pregnane X Receptor (hPXR) against the NCATS DSHEA and TCM libraries: Luminescence Readout (AID 1920060; active = well fitted curve in the direction sought with a large enough effect; an effect the other way counts as inactive or inconclusive; also: 0% is about no effect); conditions: hPXR dual reporter cells, luciferase luminescence, antagonist mode; series mostly up to 40 µM
In short: (§1)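 Rifampicin-stimulated (2 uM final) hPXR-luciferase HepG2 cells were treated for 24 h with DSNP/TCM substances. Viability came from CellTiter-Fluor fluorescence, reporter activity from ONE-Glo luminescence.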

[8] = Dual reporter qHTS for antagonist of Pregnane X Receptor (hPXR) against the NCATS DSHEA and TCM libraries: Fluorescence Readout (AID 1920061; active = well fitted curve in the direction sought with a large enough effect; an effect the other way counts as inactive or inconclusive; also: 0% is about no effect); conditions: PXR dual reporter cells, antagonist mode; series mostly up to 40 µM
In short: as §1

[9] = qHTS profiling for inhibitors of Plasmodium falciparum proliferation (AID 504749; active = well fitted curve in the direction sought with a large enough effect; an effect the other way counts as inactive or inconclusive; also: potency is read from the fitted curve at half-maximal effect; nearly all actives have a fitted effect of over 60% in size); conditions: P. falciparum in erythrocytes, SYBR Green DNA, 72 h
In short: (§2)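 Infected RBCs, 0.3% parasitemia/2.5% Hct final; cpd 72 h, 37 C, 5% CO2; lysis buffer with saponin/triton/SYBR Green I, o/n RT dark; FI 485/535; norm. to artemisinin (0.29 uM) and DMSO.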

3D7 = assay: as above; conditions: P. falciparum in erythrocytes, SYBR Green DNA, 72 h; series mostly up to 28.7 µM
In short: as §2

[10] = measured here: PEO1 parental Z-AUC
[11] = TFE3-RCC UOK109 viability, measured here: UOK109 Z-AUC
[12] = TFE3-RCC viability, measured here: UOK124 Z-AUC
[13] = TFE3-RCC viability, measured here: UOK145 Z-AUC

Sequence of Nuclear receptor subfamily 1 group I member 2 (Homo sapiens) (O75469 whole entry, looked up): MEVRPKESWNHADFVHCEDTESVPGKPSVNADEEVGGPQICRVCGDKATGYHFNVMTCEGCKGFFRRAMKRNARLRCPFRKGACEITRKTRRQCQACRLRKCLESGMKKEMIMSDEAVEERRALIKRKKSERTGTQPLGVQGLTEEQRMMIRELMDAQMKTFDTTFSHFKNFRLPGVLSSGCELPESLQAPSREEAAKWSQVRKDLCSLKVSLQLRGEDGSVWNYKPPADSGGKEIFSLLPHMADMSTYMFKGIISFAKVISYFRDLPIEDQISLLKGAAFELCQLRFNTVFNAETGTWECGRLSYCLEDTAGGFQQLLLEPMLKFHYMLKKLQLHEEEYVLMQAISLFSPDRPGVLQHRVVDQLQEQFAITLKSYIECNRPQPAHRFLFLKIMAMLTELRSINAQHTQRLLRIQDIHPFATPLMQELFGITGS
Sequence of Cytochrome P450 1A2 (Homo sapiens) (P05177 whole entry, looked up): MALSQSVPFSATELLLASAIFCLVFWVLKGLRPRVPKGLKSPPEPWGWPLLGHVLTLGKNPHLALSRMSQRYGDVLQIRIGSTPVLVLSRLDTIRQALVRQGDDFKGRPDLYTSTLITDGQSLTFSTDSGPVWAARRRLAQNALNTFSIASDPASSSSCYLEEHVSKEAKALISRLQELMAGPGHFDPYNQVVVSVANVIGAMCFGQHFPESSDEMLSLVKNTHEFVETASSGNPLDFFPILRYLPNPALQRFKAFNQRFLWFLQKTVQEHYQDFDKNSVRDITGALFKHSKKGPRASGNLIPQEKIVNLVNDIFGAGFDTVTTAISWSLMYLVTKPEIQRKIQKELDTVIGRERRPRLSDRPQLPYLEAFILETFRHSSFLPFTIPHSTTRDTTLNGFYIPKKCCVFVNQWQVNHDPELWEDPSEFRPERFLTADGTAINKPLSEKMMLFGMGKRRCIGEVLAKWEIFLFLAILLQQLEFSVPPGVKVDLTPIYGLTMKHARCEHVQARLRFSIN

CC(=O)[C@H]1CC[C@H]2[C@@H]3CC=C4C[C@@H](O)CC[C@]4(C)[C@H]3CC[C@]12C
Z-AUC [1]: 1.05 (inactive)
Z-AUC [1, 10]: 0.974
Z-AUC ([1]; measured here: PEO4 Z-AUC): 0.706
z-score [2, 11]: 0.424
z-score [2, 12]: 0.52
z-score [2, 13]: 0.375

Cc1nnc(C(=O)NC(C)(C)c2nc(C(=O)NCc3ccc(F)cc3)c(O)c(=O)n2C)o1
Z-AUC [1]: -0.384 (inactive)
Z-AUC [1, 10]: -0.195
Z-AUC ([1]; measured here: PEO4 Z-AUC): -0.396
z-score [2, 11]: 0.782
z-score [2, 12]: 0.249
z-score [2, 13]: 1.94

CNC(=O)c1cc(Oc2ccc(NC(=O)Nc3ccc(Cl)c(C(F)(F)F)c3)cc2)ccn1
Z-AUC [1]: 0.739 (inactive)
Z-AUC [1, 10]: 0.309
Z-AUC ([1]; measured here: PEO4 Z-AUC): 0.253

CCN(CC)CCn1c(=O)c(Cc2ccc(OC)cc2)nc2ccccc21
Z-AUC [1]: 0.658 (inactive)
Z-AUC [1, 10]: 1.23
Z-AUC ([1]; measured here: PEO4 Z-AUC): 1.19
z-score [2, 11]: 0.411
z-score [2, 12]: 0.577
z-score [2, 13]: 0.628

Cc1c(-c2ccc(O)cc2)n(Cc2ccc(OCCN3CCCCCC3)cc2)c2ccc(O)cc12
Z-AUC [1]: 1.04 (inactive)
Z-AUC [1, 10]: 0.798
Z-AUC ([1]; measured here: PEO4 Z-AUC): 0.376
z-score [2, 11]: 0.552
z-score [2, 12]: 0.408
z-score [2, 13]: 0.653

OCc1ccc(-c2nn(Cc3ccccc3)c3ccccc23)o1
Z-AUC [1]: 0.562 (inactive)
Z-AUC [1, 10]: 1.06
Z-AUC ([1]; measured here: PEO4 Z-AUC): 0.997

O=C(O)C1CCCN(CCC=C(c2ccccc2)c2ccccc2)C1 (stereo not given)
Z-AUC [1]: 1.76 (inactive)
Z-AUC [1, 10]: 1.39
Z-AUC ([1]; measured here: PEO4 Z-AUC): 1.34

NC(=O)c1ccc2[nH]ccc2c1
Z-AUC [1]: -0.236 (inactive)
Z-AUC [1, 10]: -0.451
Z-AUC ([1]; measured here: PEO4 Z-AUC): -0.798
z-score [2, 11]: 0.214
z-score [2, 12]: 0.789
z-score [2, 13]: -0.184

CO[C@@]12[C@H](COC(N)=O)C3=C(C(=O)C(C)=C(N)C3=O)N1C[C@@H]1N[C@@H]12
Z-AUC [1]: 0.952 (inactive)
Z-AUC [1, 10]: 0.894
Z-AUC ([1]; measured here: PEO4 Z-AUC): 1.04

COC(c1ccccc1)(c1ccccc1)[C@H](Oc1nc(C)cc(C)n1)C(=O)O
Z-AUC [1]: 1.02 (inactive)
Z-AUC [1, 10]: 1.24
Z-AUC ([1]; measured here: PEO4 Z-AUC): 1.24
z-score [2, 11]: 1.16
z-score [2, 12]: 0.918
z-score [2, 13]: 0.706

O=S(=O)(c1cccc2cnccc12)N1CCCNCC1
Z-AUC [1]: -0.00128 (inactive)
Z-AUC [1, 10]: -0.265
Z-AUC ([1]; measured here: PEO4 Z-AUC): 0.443

CC(C(=O)O)c1ccc2c(c1)CC(=O)c1ccccc1S2 (stereo not given)
Z-AUC [1]: 1.18 (inactive)
Z-AUC [1, 10]: 0.703
Z-AUC ([1]; measured here: PEO4 Z-AUC): 0.789

NNC(=O)c1ccncc1
outcome [3]: inactive
max response [4]: 1.88% (inactive)
outcome [5]: inactive
outcome [6]: inactive
outcome [7]: inactive
outcome [8]: inactive
Z-AUC [1]: 0.416 (inactive)
Z-AUC [1, 10]: 1.78
Z-AUC ([1]; measured here: PEO4 Z-AUC): 1.56
z-score [2, 11]: 1.86
z-score [2, 12]: 0.222
z-score [2, 13]: 0.436

COc1ccc2cc3[n+](cc2c1OC)CCc1cc2c(cc1-3)OCO2
max response [4]: -1.19% (inactive)
outcome [5]: inactive
outcome [6]: inactive
outcome [7]: inactive
outcome [8]: inactive
Z-AUC [1]: 0.64 (inactive)
Z-AUC [1, 10]: -0.712
Z-AUC ([1]; measured here: PEO4 Z-AUC): 0.437
Potency ([9]; parasite line A): 447 nM (active)
Potency ([9]; parasite line B): 1260 nM (active)
Potency (3D7): 2000 nM (active)

Nc1nc(=S)c2[nH]cnc2[nH]1
Z-AUC [1]: 0.0206 (inactive)
Z-AUC [1, 10]: -0.887
Z-AUC ([1]; measured here: PEO4 Z-AUC): -1.01
